PLK1 PBD inh – inhibitors of human PLK1 polo-box domain binding; Plk1 PBD binding of FITC phosphopeptide, fluorescence polarization; Potency, µM, actives largely listed as inhibitors; hit rate 2.8% among 360,000; AID 720504; further: series mostly up to about 57 µM; nearly all actives have a fitted effect of over 65% in size
MmCpn inh – inhibitors of Methanococcus maripaludis chaperonin TRiC (MmCpn) | hit rate 0.031% among 330,000 | AID 504842 | Potency, µM (highest dose often 76.9 µM), hits mostly inhibitors | purified Mm-Cpn ATPase, ADP Transcreener TR-FRET; further: nearly all actives have a fitted effect of over 80% in size
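25 nM Mm-CPN + cpd, 10 min 37°C; + 10 uM ATP, 30 min 37°C; buffer 30 mM Tris pH 7.4, 100 mM KCl, 5 mM MgCl2, 1 mM DTT; Transcreener ADP HTRF detection 30 min RT.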
VDR inh – blocks the human vitamin D receptor; P11473; VDR-SRC2-3 peptide fluorescence polarization, 2 h; Potency, µM, actives largely listed as inhibitors; hit rate 0.93% among 400,000; AID 504847
Target sequence (P11473 whole entry, looked up): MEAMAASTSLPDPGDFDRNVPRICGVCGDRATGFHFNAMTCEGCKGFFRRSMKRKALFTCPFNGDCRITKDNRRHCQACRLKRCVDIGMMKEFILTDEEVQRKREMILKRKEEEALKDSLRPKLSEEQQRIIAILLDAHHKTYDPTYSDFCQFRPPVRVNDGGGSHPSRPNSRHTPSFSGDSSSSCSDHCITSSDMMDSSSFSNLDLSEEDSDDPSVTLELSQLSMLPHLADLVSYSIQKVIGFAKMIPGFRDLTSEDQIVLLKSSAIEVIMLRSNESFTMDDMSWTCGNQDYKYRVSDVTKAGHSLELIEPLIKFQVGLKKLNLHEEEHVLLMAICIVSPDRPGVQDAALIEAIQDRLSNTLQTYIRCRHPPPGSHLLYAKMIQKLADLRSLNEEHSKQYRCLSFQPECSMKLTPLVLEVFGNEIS
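Measured by FP: displacement of SRC2-3 coactivator peptide from VDR by library compounds, following a two-hour ambient incubation.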
CCT modulator – cytosolic chaperonin activity modulation; purified chaperonin ATPase assay, HTRF ADP detection, 30 min; activity change, % (concentration not given with the values), hits read low; hit rate 0.3% among 360,000; in the data active means activity change below about -30%
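Nucleotide hydrolysis assay: TRiC at 20–40 nM final (set by batch activity) with 10 uM ATP, 30 min at 37 °C, in presence of 76 uM compound. Detection by competitive ADP HTRF, 30 min ambient.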
Sfp inh – Sfp phosphopantetheinyl transferase inhibition; Q9F4F7; Biochemical Sfp PPTase activity, qHTS; Potency, µM, most hits filed as inhibitors; hit rate 3.5% among 310,000; AID 1490;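 further: the enzyme is Sfp with the accession as filed and its product quenches rhodamine fluorescence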
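With Hepes-Na pH 7.6 buffer containing 10 mM MgCl2, Sfp (15 nM) modified BHQ-2-YbbR (12.5 uM) using rhodamine-CoA (5 uM). Two reads 30 minutes apart at 525/598 nm yielded each well's rate.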
G9a inh – blocks human histone lysine methyltransferase G9a | Q96KQ7 | G9a H3K9 monomethylation, AlphaScreen, 2 h | Potency, µM (series often up to 102 µM), usual class: inhibitors | hit rate 8.8% among 350,000 | AID 504332; further: nearly all actives have a fitted effect of over 75% in size
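Compounds were preincubated with 20 nM G9a for 15 min, after which biotinylated H3K9 peptide (500 nM) and SAM (20 uM) started a 2 h room-temperature reaction. Monomethylated product was quantified by antibody-based AlphaScreen chemiluminescence.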
Large screens that a line does not name were inactive; ! = repeats disagree. Shown are actives, neighbours in structure and some others; about 10% of the full set was active somewhere. Unless noted, the call rests on the fitted dose curve; in most records, active means well fitted curve in the direction sought with a large enough effect; inconclusive means small, poorly fitted or top-dose-only effect, or another doubt; inactive means no such curve, though single readings can be large; an effect the other way counts as inactive or inconclusive.

Cc1ccc(-c2csc(NC(=O)c3ccccc3F)c2C(=O)O)cc1	PLK1 PBD inh inconclusive
S=c1[nH]nc(COc2ccccc2)n1/N=C/c1ccc(Cl)c(Cl)c1	PLK1 PBD inh 16.8µM, Sfp inh 56.2µM, G9a inh 12.6µM
CCCCCCCCCCOCC(O)CN (configuration not stated)	none (no result: PLK1 PBD inh, MmCpn inh, CCT modulator)
CC(C)C1C(c2ccccc2)N(C)C(c2ccccc2)CC1(O)c1ccccc1 (configuration not stated)	none
O=C(O)c1cc(N/N=C/c2ccc(-c3ccccc3)cc2)ccc1Cl	PLK1 PBD inh 9.5µM, VDR inh inconclusive
Cc1cccc(NC(=O)Cn2c(=O)n(Cc3nc(-c4ccccc4)no3)c(=O)c3ccccc32)c1	none (no result: PLK1 PBD inh, MmCpn inh, CCT modulator, Sfp inh)
Cc1cc(C)cc(N2C(=O)CC(c3ccc(C(F)(F)F)cc3)C3=C2COC3=O)c1 (configuration not stated)	none (no result: PLK1 PBD inh, MmCpn inh, CCT modulator, Sfp inh)
CCCOC(=O)c1ccc(NC(=O)C2C3C=CC(O3)C2C(=O)O)cc1 (configuration not stated)	Sfp inh 79µM, G9a inh 14µM
COc1cccc(-c2nn3c(-c4ccco4)nnc3s2)c1	G9a inh 45µM
O=[N+]([O-])c1cc([N+](=O)[O-])c(Oc2cncc(Cl)c2)cc1NC1CCCCCCC1	PLK1 PBD inh inconclusive, G9a inh inconclusive
CCCNC(=O)C1CCC(CNS(=O)(=O)c2ccc3c(c2)CC(C)N3C(C)=O)CC1 (configuration not stated)	none
COc1ccc2c(C)c(CC(=O)N3CCN(C(=O)C4COc5ccccc5O4)CC3)c(=O)oc2c1C (configuration not stated)	PLK1 PBD inh 3.4µM, VDR inh inconclusive
Cc1cc(C)c(NC(=O)Cc2ccc(-n3c(C)nc4cccnc43)cc2)c(C)c1	none (no result: PLK1 PBD inh, MmCpn inh, CCT modulator, Sfp inh)
Cc1ccc(NC(=O)CN(C)C(=O)Cn2cc(C(F)(F)F)ccc2=O)cc1	none
COc1ccc(Cn2c(-c3ccco3)nc3oc4cc(OC)ccc4c(=O)c3c2=O)cc1	G9a inh 50µM
COc1cc2c(cc1OC)C(c1ccc(Cl)cc1)N(c1ccc(C)c(F)c1)C(=O)C2 (configuration not stated)	none (no result: PLK1 PBD inh, MmCpn inh, CCT modulator, Sfp inh)
CCN(CC)CCOC(=O)c1ccc(NC(=O)CCn2c(=O)oc3ccccc32)cc1	none (no result: PLK1 PBD inh, MmCpn inh, CCT modulator, Sfp inh)
S=c1nc[nH]c2c1ncn2C1CCCO1 (configuration not stated)	PLK1 PBD inh 26.7µM, VDR inh inconclusive, Sfp inh 3.98µM, G9a inh 10µM
COc1ccc(N2CN=C3SCC(=O)N3C2)cc1	G9a inh inconclusive
Cc1c(C(=O)Nc2ccc(F)cc2)oc2ccc(S(=O)(=O)N3CCCCCC3)cc12	G9a inh inconclusive (no result: PLK1 PBD inh, MmCpn inh, CCT modulator, Sfp inh)
COc1ccc(NS(=O)(=O)c2cc(Br)cc3c2N(C(=O)C2CC2)CC3)cc1OC	none (no result: PLK1 PBD inh, MmCpn inh, CCT modulator, Sfp inh)
COC(=O)/C=C/C(=O)N1CCN(c2ccccc2)CC1	G9a inh 50µM
CN1C(=S)SC(C)(C)C1N(O)C(=O)Nc1ccc(Cl)cc1 (configuration not stated)	none
COc1ccc(-c2csc3[nH]c(=S)n(-c4ccccc4)c(=O)c23)cc1OC	PLK1 PBD inh inconclusive, VDR inh inconclusive, G9a inh inconclusive
CCOC(=O)C(CC)Sc1nc2c(c(=O)[nH]c(=O)n2C)n1CCc1ccccc1 (configuration not stated)	PLK1 PBD inh 24µM, Sfp inh inconclusive
CCOC(=O)CNc1nnc(SCC(=O)OCC)[nH]c1=O	PLK1 PBD inh inconclusive, VDR inh 40µM, G9a inh 22µM
COc1ccc(CNC(=O)C(=O)NCC(c2cccs2)S(=O)(=O)c2ccc(C)cc2)cc1 (configuration not stated)	none (no result: PLK1 PBD inh, MmCpn inh, CCT modulator, Sfp inh)
CC1(C)Cc2c(C#N)c(SCC(=O)c3ccccc3)nc(N3CCOCC3)c2CS1	PLK1 PBD inh 29.9µM, MmCpn inh inconclusive
CCc1ccc(NC(=O)C(=O)NCC(c2ccc3c(c2)OCO3)N2CCOCC2)cc1 (configuration not stated)	none (no result: PLK1 PBD inh, MmCpn inh, CCT modulator, Sfp inh)
COc1cc2c(cc1OC)C1=C(C#N)COCN1CC2	PLK1 PBD inh inconclusive, G9a inh 14µM
COc1ccc(NC(=O)CSc2sc3c(O)cc(=O)[nH]c3c2C#N)c(OC)c1	PLK1 PBD inh inconclusive, Sfp inh inconclusive, G9a inh 79µM
CC(=O)c1ccc(NC(=O)C2C3C=CC(O3)C2C(=O)O)cc1 (configuration not stated)	G9a inh inconclusive
CCc1c(C(C)S(=O)(=O)c2ccc(C)cc2)[nH]c(=O)n1-c1ccc(C)cc1 (configuration not stated)	PLK1 PBD inh 26.7µM, VDR inh inconclusive, Sfp inh 56.2µM, G9a inh 8.91µM
